# Results filed as inconclusive are left out. Activity calls are given as the source filed them. Unless noted, the limit is not given here; nearly all actives have AC50 up to about 26 µM.
# Experiments:
# [1] = viability loss in pontine glioma line – cell-based, SU-DIPG-XVII, MIPE5.0, CellTiter-Glo, qHTS, dose response (AID 1347060); conditions: CellTiter-Glo ATP luminescence;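 as to AC50: cells exposed to compound for 48 hours before viability readout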
# [2] = viability loss in pontine glioma line – cell-based, SU-DIPG-XXV, MIPE5.0, CellTiter-Glo, qHTS, dose response (AID 1347065); conditions: CellTiter-Glo ATP luminescence;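 also: cells exposed to compound for 48 hours before ATP readout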
# [3] = JHH-DIPG-1 glioma cell viability, MIPE5.0 library, CellTiter-Glo luminescence, qHTS (AID 1347067); conditions: JHH-DIPG-1 glioma viability, CellTiter-Glo ATP luminescence;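 also: cells exposed to compound for 48 hours before readout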
# [4] = growth inhibition of DIPG cells – cell-based, MIPE5.0 library, qHTS (AID 1347068; cut-off not given, nearly all actives have IC50 up to about 30 µM;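 as to IC50: cells exposed to compound for 48 hours before viability readout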); conditions: SU-DIPG-XXV viability
# [5] = drug combination growth inhibition, ovarian cancer – cell-based, oncology-focused library, rucaparib conditional, profiling panel (AID 1508598;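 active = normalized viability below 100% at a tested concentration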); conditions: patient-derived ovarian cancer cells, CellTiter-Glo viability, 144 h, stronger effect = lower value
# [6] = viability loss with induced miR-34 in A549 – imaging, A549 dox-inducible miR-34, nuclei and caspase counts, primary screen (AID 1347080;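 active = compounds whose cell count with miR-34 switched on is under 0.7 times the count with it off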); conditions: A549 miR-34 inducible, Hoechst nuclei count, 48 h
# [7] = MELAS cybrid and Rieske KO viability enhancers – cell-based, MELAS cybrids, Rieske KO mouse fibroblasts, CellTiter-Glo, primary screen (AID 1508586;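 active = mean z-score across replicates of 1.96 or higher in either the MELAS or the Rieske mutant cell line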;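 also: z relative to plate mean and SD of compound and empty wells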); conditions: low glucose
# [8] = growth inhibition of DIPG cells – cell-based, MIPE4.0 library, CellTiter-Glo luminescence, qHTS (AID 1347066; cut-off not given, nearly all actives have AC50 up to about 30 µM;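 also: cells exposed to compound for 48 hours before readout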); conditions: SU-DIPG-VI viability, CellTiter-Glo ATP luminescence
# [9] = stronger effect = lower value, cell number ratio, induced over uninduced
# [10] = measured here: relative caspase fold change +Dox/-Dox
# [11] = measured here: total cells with miR-34 induction, stronger effect = lower value
# [12] = measured here: total cells without miR-34 induction
# [13] = MELAS cybrid survival, CellTiter-Glo 48 h, stronger effect = higher value
# [14] = Rieske KO mouse fibroblast survival, CellTiter-Glo 72 h
smiles,measurement,setting,value
Nc1cc(COc2c(Cl)cc(C[C@H](N)C(=O)O)cc2Cl)c2oc(-c3ccccc3)nc2c1,outcome,[1],inactive
same,outcome,[2],inactive
same,outcome,[3],inactive
same,outcome,[4],inactive
N=C(N)c1ccc2nc(-c3cc(CC(=O)N[C@@H](CC(=O)O)C(=O)O)cc(-c4cc(S(N)(=O)=O)ccc4O)c3O)[nH]c2c1,outcome,[1],inactive
same,outcome,[2],inactive
same,outcome,[3],inactive
same,outcome,[4],inactive
CCCS(=O)(=O)c1nc(NC2CC2)cc(-c2ccc3c(ccn3C3CC(C)(C)NC(C)(C)C3)c2)n1,AC50,[1],3.93 µM (active)
same,AC50,[2],2.78 µM (active)
same,AC50,[3],2.78 µM (active)
same,IC50,[4],3.12 µM (active)
Cc1c(F)cc(C(=O)NC2CC2)cc1-c1c(F)cn2c(C(C)(C)C)nnc2c1F,outcome,[1],inactive
same,outcome,[2],inactive
same,outcome,[3],inactive
same,outcome,[4],inactive
O=c1c(-c2ccc(O)cc2)coc2c([C@@H]3O[C@H](CO)[C@@H](O)[C@H](O)[C@H]3O)c(O)ccc12,outcome,[1],inactive
same,outcome,[2],inactive
same,outcome,[3],inactive
same,outcome,[4],inactive
CN[C@@H](C)C(=O)N[C@H](C(=O)N1CCC[C@H]1c1nc(C(=O)c2ccc(F)cc2)cs1)C1CCCCC1,outcome,[1],inactive
same,outcome,[2],inactive
same,outcome,[3],inactive
same,outcome,[4],inactive
CC(=O)N1CCN(c2ccc(NC(=O)Cc3cnc(-c4ccnc(F)c4)c(C)c3)nc2)CC1,outcome,[1],inactive
same,outcome,[2],inactive
same,outcome,[3],inactive
same,outcome,[4],inactive
Cn1c(-c2ccccc2C(F)(F)F)nnc1C12CCC(c3noc(C4CC(F)(F)C4)n3)(CC1)CC2,outcome,[1],inactive
same,outcome,[2],inactive
same,outcome,[3],inactive
same,outcome,[4],inactive
O=C(/C=C/N1C[C@H]2C[C@@H]1CN2c1ccccn1)c1ccccc1O,outcome,[1],inactive
same,outcome,[3],inactive
COCCN1CCN(Cc2ccc(-c3n[nH]c4c3C(=O)c3c(NC(=O)NN5CCOCC5)cccc3-4)cc2)CC1,AC50,[1],0.295 µM (active)
same,AC50,[2],0.235 µM (active)
same,IC50,[4],0.263 µM (active)
C/C(=C\c1csc(C)n1)[C@@H]1C[C@@H]2O[C@]2(C)CCC[C@H](C)[C@H](O)[C@@H](C)C(=O)C(C)(C)[C@@H](O)CC(=O)N1,AC50,[1],0.0148 µM (active)
same,AC50,[2],0.0118 µM (active)
same,IC50,[4],3.32 µM (active)
CN[C@H]1CN(c2ccc3c(=O)c(C(=O)O)cn(-c4nccs4)c3n2)C[C@@H]1OC,AC50,[1],0.762 µM (active)
same,AC50,[2],4.28 µM (active)
same,viability,"[5]; at 0.000305 µM, OCI-C5x cells, with rucaparib 10 µM, 100% = cells with rucaparib alone",118% (inactive)
same,viability,"[5]; at 0.000305 µM, OCI-C5x cells, without rucaparib",108% (inactive)
same,viability,"[5]; at 0.000305 µM, OCI-P5x cells, with rucaparib 20 µM, 100% = cells with rucaparib alone",98.3% (active)
same,viability,"[5]; at 0.000305 µM, OCI-P5x cells, without rucaparib",105% (inactive)
same,viability,"[5]; at 0.00122 µM, OCI-C5x cells, with rucaparib 10 µM, 100% = cells with rucaparib alone",121% (inactive)
same,viability,"[5]; at 0.00122 µM, OCI-C5x cells, without rucaparib",111% (inactive)
same,viability,"[5]; at 0.00122 µM, OCI-P5x cells, with rucaparib 20 µM, 100% = cells with rucaparib alone",92.3% (active)
same,viability,"[5]; at 0.00122 µM, OCI-P5x cells, without rucaparib",97.9% (active)
same,viability,"[5]; at 0.00488 µM, OCI-C5x cells, with rucaparib 10 µM, 100% = cells with rucaparib alone",107% (inactive)
same,viability,"[5]; at 0.00488 µM, OCI-C5x cells, without rucaparib",103% (inactive)
same,viability,"[5]; at 0.00488 µM, OCI-P5x cells, with rucaparib 20 µM, 100% = cells with rucaparib alone",100% (inactive)
same,viability,"[5]; at 0.00488 µM, OCI-P5x cells, without rucaparib",98.6% (active)
same,viability,"[5]; at 0.0195 µM, OCI-C5x cells, with rucaparib 10 µM, 100% = cells with rucaparib alone",110% (inactive)
same,viability,"[5]; at 0.0195 µM, OCI-C5x cells, without rucaparib",110% (inactive)
same,viability,"[5]; at 0.0195 µM, OCI-P5x cells, with rucaparib 20 µM, 100% = cells with rucaparib alone",93.2% (active)
same,viability,"[5]; at 0.0195 µM, OCI-P5x cells, without rucaparib",95.3% (active)
same,viability,"[5]; at 0.0781 µM, OCI-C5x cells, with rucaparib 10 µM, 100% = cells with rucaparib alone",110% (inactive)
same,viability,"[5]; at 0.0781 µM, OCI-C5x cells, without rucaparib",92.5% (active)
same,viability,"[5]; at 0.0781 µM, OCI-P5x cells, with rucaparib 20 µM, 100% = cells with rucaparib alone",91.4% (active)
same,viability,"[5]; at 0.0781 µM, OCI-P5x cells, without rucaparib",91.4% (active)
same,viability,"[5]; at 0.313 µM, OCI-C5x cells, with rucaparib 10 µM, 100% = cells with rucaparib alone",143% (inactive)
same,viability,"[5]; at 0.313 µM, OCI-C5x cells, without rucaparib",119% (inactive)
same,viability,"[5]; at 0.313 µM, OCI-P5x cells, with rucaparib 20 µM, 100% = cells with rucaparib alone",79.7% (active)
same,viability,"[5]; at 0.313 µM, OCI-P5x cells, without rucaparib",62.5% (active)
same,viability,"[5]; at 1.25 µM, OCI-C5x cells, with rucaparib 10 µM, 100% = cells with rucaparib alone",154% (inactive)
same,viability,"[5]; at 1.25 µM, OCI-C5x cells, without rucaparib",118% (inactive)
same,viability,"[5]; at 1.25 µM, OCI-P5x cells, with rucaparib 20 µM, 100% = cells with rucaparib alone",63.6% (active)
same,viability,"[5]; at 1.25 µM, OCI-P5x cells, without rucaparib",41.5% (active)
same,viability,"[5]; at 5 µM, OCI-C5x cells, with rucaparib 10 µM, 100% = cells with rucaparib alone",9.22% (active)
same,viability,"[5]; at 5 µM, OCI-C5x cells, without rucaparib",12.6% (active)
same,viability,"[5]; at 5 µM, OCI-P5x cells, with rucaparib 20 µM, 100% = cells with rucaparib alone",9.42% (active)
same,viability,"[5]; at 5 µM, OCI-P5x cells, without rucaparib",6.69% (active)
C=CC(=O)N[C@H]1CN(c2nc(Nc3cn(C)nc3OC)c3ncn(C)c3n2)C[C@@H]1F,AC50,[1],18.6 µM (active)
same,AC50,[2],20.9 µM (active)
same,IC50,[4],16.6 µM (active)
CC#C[C@@H](CC(=O)O)c1ccc(OCc2cccc(-c3ccc(C(F)(F)F)cc3)c2)cc1,outcome,[1],inactive
same,outcome,[3],inactive
same,outcome,[4],inactive
[O-][n+]1cccc(-c2nc3c(Cl)cccc3cc2[C@@H](Nc2ncnc3cccnc23)C(F)(F)F)c1,outcome,[1],inactive
same,outcome,[3],inactive
Cc1[nH]nc2ncc(C(=O)N3CCC[C@H]3c3ccc(Cl)cc3)cc12,outcome,[1],inactive
same,outcome,[2],inactive
same,outcome,[4],inactive
O=C(O)CCNc1cc(N2CCc3ccccc3CC2)nc(-c2cccnc2)n1,outcome,[1],inactive
same,outcome,[3],inactive
same,outcome,[4],inactive
CC(C)(O)CNc1ncc(-c2ccnc(Nc3ccncc3)n2)c(CC2CC2)n1,AC50,[1],16.6 µM (active)
same,AC50,[3],16.6 µM (active)
same,IC50,[4],23.5 µM (active)
Cc1nc2cccc(N)c2c(=O)n1C1CCC(=O)NC1=O (stereo unspecified),outcome,[1],inactive
same,outcome,[3],inactive
same,outcome,[4],inactive
Nc1nc(OC(c2ccc(-c3cccc(F)c3)cc2)C(F)(F)F)cc(-c2ccc(C[C@H](N)C(=O)O)cc2)n1 (stereo partly specified),outcome,[1],inactive
same,outcome,[2],inactive
same,outcome,[4],inactive
Nc1ncnc2c1C(=O)N(c1ccc(C3CCC(CC(=O)O)CC3)cc1)CCO2 (stereo unspecified),outcome,[1],inactive
same,outcome,[2],inactive
same,outcome,[3],inactive
same,outcome,[4],inactive
same,fold change,[6]; [9],0.873 (inactive)
same,fold change,[6]; [10],0.72
same,cell count,[6]; [11],8200
same,cell count,[6]; [12],9390
same,z-score,[7]; [13],-0.311 (inactive)
same,z-score,[7]; [14],-0.473
CC(Nc1ncnc2nc[nH]c12)c1cc2cccc(Cl)c2c(=O)n1-c1ccccc1 (stereo unspecified),AC50,[1],18.6 µM (active)
same,AC50,[2],18.6 µM (active)
same,fold change,[6]; [9],0.872 (inactive)
same,fold change,[6]; [10],0.835
same,cell count,[6]; [11],6590
same,cell count,[6]; [12],7550
same,z-score,[7]; [13],-0.147 (inactive)
same,z-score,[7]; [14],-0.173
CCCC1OC2C[C@H]3[C@@H]4CCC5=CC(=O)C=C[C@]5(C)[C@H]4C(O)C[C@]3(C)[C@]2(C(=O)CO)O1 (stereo partly specified),outcome,[1],inactive
same,outcome,[8],inactive
same,outcome,[4],inactive
CCCOc1ccn2c(C(C)=O)cc(-c3ccccc3S(C)(=O)=O)c2c1,outcome,[1],inactive
same,outcome,[2],inactive
same,outcome,[4],inactive

# — PubChem BioAssay
